Results on 13 compounds are retold here after PubChem BioAssay (NCATS).

Active and inactive are the calls of the source. Calls follow the shape of the full dose curve.

This experiment can be described thus: Cell Proliferation Assay Versus the ED40515 IL2 Independent ATL cell lines (AID 1053194). The conditions noted are these: ED40515 IL2-independent ATL cells. An excerpt: Adult T-cell leukemia (ATL) develops in individuals infected with human T-cell lymphotropic virus-1 (HTLV-1). Clinically, ATL is subclassified into four subtypes: smoldering, chronic, lymphomatous, and acute. Two autocrine loops (IL-2/IL-2Ralpha and IL-15/IL-15Ralpha) and one paracrine stimulation loop that involves IL-9 expression by ATL cells and IL-9Ralpha expression on monocytes are required to maintain viability and proliferation in the smoldering and chronic forms of the disease. These assays examined the differential response profiles for the MIPE library of approved and investigational drugs versus an IL2 dependent and independent matched ATL cell line, with the current submission examining the differential response profiles for drugs on an IL2 independent matched ATL cell line
Plate log growing ED40515 -IL2 cells: 1000cells/ well in 5uL phenol red free RPMI +5% FBS +1x p/s, Glutamine using 1536 well white griener tissue culture plates and multidrop cassette acoustic dispensing Columns 1 and 3 DMSO Columns 2 and 4, 9.2 uM Bortezomib Incubate 48 hours for celltiter glo 37C with 5%CO2 and 95% humidity with low evaporation lids Dispense 3 uL per well of cell titer glo with multidrop Incubate for 15 minutes at RT Read on VL/2 using Luminesence Wheel (Filter A)
In the case of `CNC(=O)N1N=C(c2ccc(N)cc2)c2cc3c(cc2CC1C)OCO3` (stereo not drawn), the Potency is 2.96 µM (active).
Next, `Cc1sc2c(c1C)C(c1ccc(Cl)cc1)=N[C@@H](CC(=O)OC(C)(C)C)c1nnc(C)n1-2`: 0.0833 µM (active).
The result for `C[C@]12CCC(=O)C(O)=C1CC[C@@H]1[C@@H]2CC[C@]2(C)C(=O)CC[C@@H]12` reads 26.4 µM (active); that for `CS(=O)c1ccc(-c2nc(-c3ccc(F)cc3)c(-c3ccncc3)[nH]2)cc1` (stereo not drawn), 29.6 µM (active).
The result for `O=C(O)C(=O)c1cn(Cc2ccccc2)c2ccc(-c3ccc(OC(F)(F)F)cc3)cc12` reads 20.9 µM (active).
For the compound `COC1(CS(=O)c2ccccc2)CCN(CCc2c[nH]c3ccc(F)cc23)CC1` (stereo not drawn), the Potency was 23.5 µM (active).
Next, `Cc1cc(SCc2sc(-c3ccc(C(F)(F)F)c(F)c3)nc2C)ccc1OCC(=O)O`: 26.4 µM (active); `Cn1cc(C2=C(c3cn(C4CCN(Cc5ccccn5)CC4)c4ccccc34)C(=O)NC2=O)c2ccccc21`: 13.2 µM (active); `CC(O)(CS(=O)(=O)c1ccc(F)cc1)C(=O)Nc1ccc(C#N)c(C(F)(F)F)c1` (stereo not drawn): 18.7 µM (active).
The result for `Cn1c(CCCC(=O)O)nc2cc(N(CCCl)CCCl)ccc21` reads 18.7 µM (active).
Next, `COC[C@H]1OC(=O)c2coc3c2[C@@]1(C)C1=C(C3=O)C2CCC(=O)[C@@]2(C)C[C@H]1OC(C)=O` (stereo partly drawn): 14.8 µM (active); `CO[C@@H](C(=O)N1Cc2[nH]nc(NC(=O)c3ccc(N4CCN(C)CC4)cc3)c2C1)c1ccccc1`: 7.43 µM (active); `CN(C)CCN(C)CCc1ccc(Cl)c(Cl)c1`: 16.6 µM (active).
